# Data: PubChem BioAssay AID2796 (The Scripps Research Institute Molecular Screening Center, 2010)
# The campaign covered roughly 320,000 compounds. About 8,000 (2.5%) were called active. The sample holds actives, similar compounds and a random draw of the others, so the mix is not that of the screen. A number with no mark means an inactive call. Rule as the data show it: active = activation above about 47%; inactive = the rest.
# Molecular target: Aryl hydrocarbon receptor (Homo sapiens) (UniProt P35869)
# Sequence (P35869 whole entry, looked up): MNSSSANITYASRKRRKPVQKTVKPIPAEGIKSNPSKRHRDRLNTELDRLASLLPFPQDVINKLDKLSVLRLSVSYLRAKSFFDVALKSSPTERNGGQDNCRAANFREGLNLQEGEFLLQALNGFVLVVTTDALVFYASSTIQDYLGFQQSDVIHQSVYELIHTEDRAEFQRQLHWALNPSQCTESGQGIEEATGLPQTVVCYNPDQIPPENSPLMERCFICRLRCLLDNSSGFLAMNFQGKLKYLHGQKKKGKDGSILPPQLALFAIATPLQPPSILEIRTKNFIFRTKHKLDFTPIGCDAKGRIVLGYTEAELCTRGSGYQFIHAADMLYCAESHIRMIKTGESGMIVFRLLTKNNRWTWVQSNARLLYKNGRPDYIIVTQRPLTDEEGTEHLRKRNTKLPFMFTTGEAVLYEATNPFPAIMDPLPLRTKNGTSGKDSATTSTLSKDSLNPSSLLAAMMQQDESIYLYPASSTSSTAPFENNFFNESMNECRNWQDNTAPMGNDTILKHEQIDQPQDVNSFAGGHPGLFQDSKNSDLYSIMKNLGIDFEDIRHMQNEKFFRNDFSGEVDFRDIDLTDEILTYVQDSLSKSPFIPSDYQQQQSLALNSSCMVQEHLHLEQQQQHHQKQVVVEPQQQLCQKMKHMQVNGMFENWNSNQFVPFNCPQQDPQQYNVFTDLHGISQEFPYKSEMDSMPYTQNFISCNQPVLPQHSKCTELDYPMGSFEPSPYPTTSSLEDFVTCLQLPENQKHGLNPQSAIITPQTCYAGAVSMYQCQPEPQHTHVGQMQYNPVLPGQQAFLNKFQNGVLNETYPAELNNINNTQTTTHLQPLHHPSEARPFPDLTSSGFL
# Test: AHR activators, primary screen, cell-based, luminescence, luciferase reporter, human (AID 2796);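 also: 0% = vehicle wells and 100% = reference agonist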
# Settings: AHR-responsive luciferase reporter cells, at 5 µM, stronger effect = higher value
row,Compound,activation
1,N#C/C(=C(/O)Cc1cccc2ccccc12)c1nc2ccccc2s1,9.95%
2,Cc1nc(Cl)cc(N/N=C/c2ccccc2)n1,23.2%
3,O=C1N(c2ccc(Cl)cc2)C(c2ccc(Cl)cc2)N2CCCN12 (configuration not stated),54.2% (active)
4,COc1ccccc1C(=O)COC(=O)COc1ccc(C#N)cc1,-0.13%
5,O=C(COC(=O)/C=C/c1cccc(Cl)c1)NCc1cccs1,1.89%
6,COc1ccc2sc(-c3ccccc3OC)c(-c3ccc(OCCN4CCCC4)cc3)c2c1,1.65%
7,Cc1ccc2nc(-c3ccncc3)cc(C(=O)Nc3ccc4c(c3)OCCO4)c2c1,5.93%
8,Cc1cccc(C)c1NC(=O)C1CCCN1C(=O)OC(C)(C)C (configuration not stated),4.06%
9,Cc1ccc(N2C(=O)N3[C@@H]4c5ccccc5OC[C@@H]4[C@@H](c4ccccc4)[C@@]3(C)C2=O)cc1,0.11%
10,COCCN(C(=O)c1ccccc1F)c1c(N)n(Cc2ccccc2)c(=O)[nH]c1=O,0.27%
11,CCN(CC)P(=O)(C(NC(=O)OC)C(F)(F)C(F)(F)C(F)(F)C(F)F)N(CC)CC (configuration not stated),-0.37%
12,CCOc1ccc(S(=O)(=O)Nc2cccc(C(=O)NCC3(N4CCCCC4)CCCCC3)c2)cc1,-2.77%
13,Cc1c(NC(=O)c2cc(-c3ccc(Br)cc3)on2)c(=O)n(-c2ccccc2)n1C,-3.47%
14,c1ccc(-c2cn3c(n2)CCc2ccc4cccnc4c2-3)cc1,64% (active)
15,COc1ccc2[nH]c(=O)c(CN(CC3CCCO3)C(=O)Nc3ccccc3)cc2c1 (configuration not stated),0.61%
16,O=C(Nc1cccnc1)c1cc([N+](=O)[O-])ccc1Cl,0.88%
17,COC(C[C@@H]1O[C@@H]1C(=O)[C@@H](C)OCc1ccccc1)OC,-3.27%
18,Cc1c(/C=N\NC(=O)c2cc3ccccc3o2)c2ccccc2n1C,26.2%
19,O=C1c2ccccc2C(=O)N1c1cccc2ccccc12,0.6%
20,CCOc1ccc(N(CC(=O)NCCc2ccc(F)cc2)S(=O)(=O)c2ccccc2)cc1,0.85%
21,CCOC(=O)N1CCN(S(=O)(=O)N2CCCC(C(=O)NCCCN3CCC(C)CC3)C2)CC1 (configuration not stated),0.65%
22,CCc1nn(-c2cc(Oc3cccc4ccccc34)nc(-c3ccccc3)n2)c(N)c1C#N,10.9%
23,COC(=O)c1ccc(CNC(=O)c2ccc(S(=O)(=O)N3CCCCCC3)cc2)cc1,-0.2%

row,Compound,activation
1,COc1ccc(/C=N/Nc2ccccc2C(=O)O)cc1,3.83%
2,Clc1ccc(-c2csc(-c3ccncc3)n2)cc1,63.4% (active)
3,O=C(Nc1cnccn1)c1cccnc1,0.46%
4,CC(Oc1ccc(-c2ccccc2)c(F)c1)c1ccn(S(=O)(=O)c2cccc3ccccc23)n1 (configuration not stated),0.53%
5,CCOc1ccc(/C=N/NC(=O)C(C)Sc2ccccn2)cc1OCC (configuration not stated),4.44%
6,C=CCNc1nc(Nc2ccc(Cl)cc2)nc(OC)n1,52.8% (active)
7,COc1ccc(Nc2ncc(F)c(N3CCOCC3)n2)cc1,22.4%
8,COc1ccc(N(CC(=O)NCc2ccc(F)cc2)C(=O)CCC(=O)Nc2nccs2)cc1,0.66%
9,O=C(Cn1c(NCCO)nc2ccccc21)c1ccc(Cl)cc1Cl,103% (active)
10,Fc1ccc(-c2nnc(CSc3nnc(-c4ccc5c(c4)OCO5)o3)o2)cc1,11.2%
11,CSC1=N/C(=C\C=C\c2cccs2)C(=O)S1,8.97%
12,Cc1cc(Nc2ccc(N3CCOCC3)cc2)c2cccc(C)c2n1,8.99%
13,Cc1ccc(-c2nn(-c3ccccc3)cc2C(=O)NCCCN2CCCC2=O)cc1,1.15%
14,Cc1nnc(C)c2c(C)n(N)c(C)c12,-0.81%
15,COc1cc(NC(=O)c2ccc(-c3csc(C)n3)cc2)c(OC)cc1Cl,98.4% (active)
16,CC(Sc1nc(-c2ccccc2)cc(C(F)(F)F)n1)C(=O)Nc1ccc2c(c1)OCO2 (configuration not stated),5.04%
17,Cc1nc2c(ncn2-c2ccccc2)c(=O)n1NC(=O)CN1CCCC1,0.17%
18,COc1cccc(-n2c(=S)[nH]c3c(oc4ccccc43)c2=O)c1,64.8% (active)
19,CCn1c(NC(=O)c2nn(C)cc2Br)nc2ccccc21,122% (active)
20,CN(Cc1ccccc1)C(=O)COC(=O)/C=C/c1ccc2c(c1)OCO2,2.59%
21,Cc1cc(N2CCOCC2)nc(-c2ccc(Br)cc2)n1,86.8% (active)
22,COCCN1CCn2c(nc3cc(NS(C)(=O)=O)ccc32)C1,4.78%
23,COc1ccc(Oc2cn[nH]c2-c2ccc(OC)cc2O)cc1,6.87%

row,Compound,activation
1,O=C(N/N=C/c1ccc2c(c1)OCO2)C(=O)N1CCCC1,38.1%
2,COc1ccc(Nc2ncnc3ccc(Br)cc23)c(OC)c1,52.9% (active)
3,C#CCCOC(=O)N1C2=NC(C(=O)OC)=C(C(=O)OC)[C@@H]3N(C)c4ccc(OC)cc4[C@]23C[C@H]1C(=O)OC,-1.46%
4,CN1CCN(c2ccc([N+](=O)[O-])c(Sc3nc4ccccc4[nH]3)c2)CC1,50% (active)
5,COc1ccc(-c2cc(C(=O)Nc3ccccc3O)c3ccccc3n2)cc1,-7.68%
6,CC(C(=O)NCCc1ccc(S(N)(=O)=O)cc1)N1C(=O)CC(C)(C)Sc2ccccc21 (configuration not stated),1.77%
7,Cc1nc(COc2cc3oc(=O)cc(C)c3cc2Cl)cs1,48.1% (active)
8,O=c1c(-c2ccc(Cl)cc2)[n+]([O-])c2ccccc2n1OCc1nc2ccccc2[nH]1,24.5%
9,S=c1[nH]nc(-c2ccncc2)n1/N=C/c1ccccc1Cl,4.63%
10,COc1ccc2sc(-c3ccc(S(C)(=O)=O)cc3)c(-c3ccc(C(N)=O)cc3)c2c1,17.8%
11,CCN(CC)CCN(C(=O)c1cc(Cl)sc1Cl)c1nc2cc3c(cc2s1)OCO3,72.1% (active)
12,Cc1cc(C)nc(N/N=C/c2c(C)oc3ccccc23)n1,11.9%
13,COC(=O)C1=CO[C@@H](O[C@@H]2O[C@H](CO)[C@@H](O)[C@H](O)[C@H]2O)C2C1C[C@H](O)[C@@H]2C (some centres not stated),0.44%
14,COc1cc2[nH]c(=S)n(CCN3CCCCC3C)c(=O)c2cc1OC (configuration not stated),7.8%
15,Cn1nnnc1SCC(=O)Nc1nc2ccccc2s1,50.3% (active)
16,NC(=O)c1c(Nc2nc3c(F)cccc3s2)sc2c1CCCC2,52.5% (active)
17,Cc1ccc(S(=O)(=O)NCC(=O)N(CC(=O)NC(C)(C)C)Cc2cccs2)cc1,3.31%
18,Brc1ccc(-c2nnc(-c3ccccc3)o2)o1,70.7% (active)
19,Cc1cc(C)nc(Nc2n[nH]c(-c3ccccc3N)n2)n1,67% (active)
20,Cc1no[n+]([O-])c1COc1ccccc1/C=C1\NC(=S)NC1=O,25.2%
21,CS(=O)(=O)N1CCCC(C(=O)N2CCOCC2)C1 (configuration not stated),-4.42%
22,COc1cc2ccccc2cc1C(=O)Nc1ccc(N2CCOCC2)cc1,95.9% (active)
23,COCCN(CCOC)S(=O)(=O)c1ccc(/C(O)=C(\C#N)c2nc3ccccc3[nH]2)cc1,6.43%

row,Compound,activation
1,C/C(=N\N)c1c(-c2ccccc2)c2cc(Br)ccc2[nH]c1=O,2.69%
2,C[C@@H]1NC(=O)c2cc([N+](=O)[O-])cc(F)c2NCCC[C@@H](C(N)=O)NC(=O)[C@H](CC(N)=O)NC1=O,-4.67%
3,N#C/C(=C(/O)COC(=O)COc1ccc(Cl)cc1)c1nc2ccccc2[nH]1,24.9%
4,Nc1ccc(-c2nnc(-c3ccccc3)o2)cc1,3.02%
5,O=C(Nc1nnc(Cc2ccc(Cl)cc2)s1)c1cccnc1,3.47%
6,COc1ccc(/C=N/n2c(C)cc(C)cc2=O)cc1,-0.2%
7,CCc1cc(C(=O)OC)c(NC(=O)CC2Sc3ccc(C(F)(F)F)cc3NC2=O)s1 (configuration not stated),-1.22%
8,COc1ccc(Br)cc1C(=O)NC(=S)Nc1cc(-c2nc3ccccc3[nH]2)ccc1C,36.6%
9,COCCCn1c(SCc2cccc(OC)c2)nc2cc(OC)c(OC)cc2c1=N,11.1%
10,NC(=O)C1=C[C@@H](c2csc3ccccc23)C[C@@H](OCc2ccc(CO)cc2)O1,-0.11%
11,COc1cc(OC)cc(C(=O)NCCCn2ccnc2)c1,32.8%
12,O=C(Nc1ccccc1)Nc1nc2ccccc2s1,74.5% (active)
13,COC(=O)c1c(C)oc2ccc(N(C(=O)Oc3ccccc3)S(=O)(=O)c3ccccc3)cc12,-0.17%
14,O=C(Cn1cnc2c(OCc3ccccc3)ncnc21)NCCCn1ccnc1,-1.22%
15,Cc1cc(=O)oc2c(C(=O)c3ccccc3)c(OCC(N)=O)ccc12,3.98%
16,CCC(C(=O)N1CCN(S(=O)(=O)c2sc(C(=O)O)c(C)c2C(=O)O)CC1)c1ccccc1 (configuration not stated),-0.9%
17,CN(CC(=O)NCCc1ccc(S(N)(=O)=O)cc1)CC(=O)Nc1ccc(F)c(F)c1F,1.42%
18,Cn1c(Nc2cccc(Cl)c2)nc2ccccc21,-1.72%
19,CCCc1cc(=S)n2c([nH]c3ccccc32)c1C#N,63.8% (active)
20,COc1ccc(Nc2nc(N)nc(CSC(=S)N3CCC(C)CC3)n2)cc1,25.5%
21,CCOC(=O)N1CCC(Nc2c(NCCCN3CCN(CC)CC3)c(=O)c2=O)CC1,0.42%
22,CCCCN(C)CCC(=O)Nc1ccc(Cl)cc1,0.37%
23,C[C@H]1CN([C@@H](C)CO)C(=O)Cc2cc(NC(=O)Cc3ccccc3)ccc2O[C@H]1CN(C)S(=O)(=O)c1cccs1,-0.6%
